Screening data: PubChem, several laboratories
This is a sample that favours compounds with a hit; in the whole collection about 1.6% have one here.
CCHFV vOTU inh = blocks the CCHF virus ovarian tumor domain protease | 370,000 tested, 0.55% active | inhibition, % at 11.5 µM | CCHFV vOTU protease, Pep-AMC fluorescence; in the data active means inhibition above about 30%; further: 0% = vehicle wells with enzyme and 100% = no enzyme wells
PfHsp40 rescue = rescue of PfHsp40-mediated yeast toxicity. growth rescue, % at 12.5 µM. AID 504582. 340,000 tested, 0.68% active. S. cerevisiae expressing PfHsp40, growth rescue, ATP luminescence; in the data active means growth rescue above about 28%, passing the limit was not always enough; inconclusive means no clear call, values can overlap the other calls;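 further: yeast W303a lacking pdr1 and pdr3 grown in galactose medium; growth measured after three days at 30 °C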
Sa RN4220 lethal = S. aureus RN4220 growth inhibition. OD600, 16 h. inhibition, % (test concentration not listed). 330,000 tested, 0.33% active. AID 1259311; in the data active means inhibition above about 85%;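 further: plate controls were untreated cells for no effect and reference antibiotic for full effect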
Sa ugtP lethal = compounds lethal to S. aureus RN4220 ugtP deletion mutant | AID 1259309 | growth inhibition, % (no concentration beside the values) | OD600 growth, 16 h | 330,000 tested, 0.54% active; in the data active means growth inhibition above about 68%;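 further: plate controls were untreated wells for no effect and antibiotic for full effect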
BJeLR lethal = kills HRASV12-expressing BJeLR cells. 300,000 tested, 0.17% active. inhibition, % (test concentration not listed). BJeLR (HRASV12) viability, CellTiter-Glo ATP luminescence, 48 h; in the data active means inhibition above about 50%; inconclusive means no clear call, values can overlap the other calls
* = called active by the depositor; ? = inconclusive; · = no result shown; ! = not active in a repeat.

SMILES | CCHFV vOTU inh | PfHsp40 rescue | Sa RN4220 lethal | Sa ugtP lethal | BJeLR lethal
Cc1ccc(C(=O)NN=C2CC3CC=CC23)c(C)c1 (stereo not drawn) | · | · | 2 | 5 | ·
O=S1(=O)CCC(=NNc2ccccn2)c2cc(F)ccc21 | · | · | 11 | 5 | ·
CC1CCc2sc(-c3n[nH]c(=S)o3)cc2C1 (stereo not drawn) | -60 | 330* | 37 | 21 | 3
CC(C)n1c2ccccc2c2cc([N+](=O)[O-])ccc21 | 14 | -2 | · | · | -5
C(=Nn1cnnc1)c1cccn1-c1ccccc1 | · | · | 7 | 11 | ·
COc1ccc(N(C(=O)c2ccncc2)S(=O)(=O)c2ccc(F)cc2)cc1 | 25 | 436* | · | · | 8
CCOC(=O)c1ccc(NC(=O)/C=C/c2cccs2)cc1 | 23 | 164* | 1 | -20 | -2
CCCC(=O)Nc1ccc(C(=O)NN=Cc2ccc[nH]2)cc1 | · | · | 2 | 3 | ·
CCOC(=O)c1cn(C2CC2)c2c(F)c(NCCCN(C)C)c(F)cc2c1=O | -21 | -1 | 4 | 7 | -3
O=c1cnn([C@@H]2O[C@H](CO)[C@@H](O)[C@H]2O)c(=O)[nH]1 | · | 61* | · | · | 23
O=C1c2cccc(O)c2C(=O)c2c(O)cc(CO)cc21 | · | · | · | · | -8
CSc1nnc(-c2ccccc2)o1 | -10 | 1 | 6 | 11 | -1
O=[N+]([O-])c1ccc(C=NNc2ccccc2)cc1 | 1 | 30* | 1 | -18 | ·
O=C(NN=Cc1ccc(Br)o1)/C(=C/c1ccc([N+](=O)[O-])cc1)NC(=O)c1ccccc1 | · | · | 6 | -6 | ·
N=c1c2c(n(Cc3ccc(Br)cc3)c3c1CCC3)CCCC2 | 8 | -1 | 41 | 99* | 22
Cc1cccc(NC(=O)CSc2ccc(-c3ccco3)nn2)c1C | -6 | -1 | 5 | 13 | 3
CC[C@H](C)C(=O)O[C@H]1C[C@@H](C)C=C2C=C[C@H](C)[C@H](CC[C@@H]3C[C@@H](O)CC(=O)O3)[C@H]21 | -5 | 69*! | 10 | -1 | -6
CCOc1ccccc1C(=O)N1CCN(c2cccc(Cl)c2)CC1 | 2 | 0 | 1 | 9 | 53*
CCOc1ccc(/C=C/[N+](=O)[O-])c2ccccc12 | · | 0 | 96* | 95* | 19
CCNC(=O)CCSc1nc2cc(Cl)ccc2o1 | 6 | 111* | -10 | -5 | 5
CC(C)c1c(O)ccc2c1CC[C@H]1C(C)(C)CCC[C@]21C | 12 | 112* | · | · | ·
O=C1C(=O)N(CCN2CCOCC2)C(c2ccccn2)/C1=C(/O)c1ccc(F)cc1 (stereo not drawn) | 1 | 55* | 4 | -3 | 3
Cc1ccc(N=C2C(=S)N(c3ccc(C)cc3)C(=N)N2N=Cc2ccc(Cl)cc2)cc1 | · | · | 1 | 8 | ·
CCCOc1ccc(C(=O)ON=C(CC)c2ccc(C)cc2)cc1 | · | · | -2 | 93* | ·
O=C(O)CC1c2cc(C(F)(F)F)ccc2S(=O)(=O)N1Cc1ccccc1 (stereo not drawn) | · | · | 6 | 7 | ·
SMILES | CCHFV vOTU inh | PfHsp40 rescue | Sa RN4220 lethal | Sa ugtP lethal | BJeLR lethal
COc1cc(C=NNC(=O)CN2CCOCC2)ccc1OCC(=O)Nc1ccc(C)c(C)c1 | · | · | 2 | 2 | ·
CN(C)c1ccc(C(=O)C=Cc2ccc([N+](=O)[O-])cc2)cc1 | 17 | · | · | · | ·
CC(C)(C)C(=O)OCc1nc(-c2ccc(Cl)cc2)cs1 | 4 | 0 | 1 | 92* | -2
Cc1ccc(-n2sc3ccccc3c2=O)cc1 | 11 | 80* | 100* | 100* | 1
Cn1nc(C(F)(F)F)c(/C=N/OC(=O)c2ccccc2)c1Cl | -3 | -1 | · | · | 1
CNc1ccc(/C=C(\CCC(=O)O)c2nc3ccccc3s2)cc1[N+](=O)[O-] | 16 | -2 | 30 | 4 | 7
CCOC(=O)COc1ccc(/C=C/[N+](=O)[O-])c(OCC(=O)OCC)c1 | 16 | -1 | 7 | -11 | 1
O=C(Nc1cccc(Cl)c1)N1CCc2ccccc2C1 | -8 | 44* | -3 | -12 | -17
O=C(c1ccccc1)c1c2c(cc3sc4ccccc4[n+]13)-c1cccc3cccc-2c13 | 3 | 119* | 100* | 100* | ·
COCC(=O)Oc1c(Sc2ccccc2[N+](=O)[O-])c(C)nn1C(C)(C)C | 28 | 2 | 8 | 7 | 2
O=C(CC1C(=O)N(c2ccc(F)c(F)c2)CC1Cc1ccccc1)Nc1ccccc1 (stereo not drawn) | · | · | -1 | 13 | ·
CCOC(=O)C1=C(C)NC(C)=C(C(=O)OC)C1c1cccc([N+](=O)[O-])c1 (stereo not drawn) | 14 | 0 | 0 | -9 | -4
O=C(NN=Cc1cccc(Oc2ccccc2)c1)c1ccccc1Br | · | · | -3 | 99* | ·
CC(=NNC(=O)Cc1c(F)cccc1Cl)c1cccnc1 | · | · | -2 | -5 | ·
FC(F)Sc1ccc(NC(=S)NCC2CCCCC2)cc1 | 6 | 0 | 99* | 100* | 15
O=C(NN=Cc1ccc([N+](=O)[O-])o1)c1ccc2c(c1)OCO2 | · | · | 88* | 98* | ·
COc1ccc(/C=C/c2nc3ccccc3n2C)cc1 | -9 | -3 | 17 | 1 | 80*
NC(=O)C1CCOc2c(F)cc([N+](=O)[O-])cc2C(=O)NC(CO)C(=O)NCC(=O)N1 (stereo not drawn) | · | · | 6 | 8 | ·
Cc1c(CCOC(=O)C23CC4CC(CC(C)(C4)C2)C3)sc[n+]1Cc1ccccc1 | -3 | -1 | 69 | 100* | 8
O=[N+]([O-])c1cc(Cc2ccccc2)cc(C=Nc2ccc(N3CCOCC3)cc2)c1O | · | 274* | 5 | -7 | -5
CCN1CCN(C2=C(NS(=O)(=O)c3ccc(C)cc3)C(=O)c3ccccc3C2=O)CC1 | 44* | 1 | 9 | 2 | -8
O=C(C[n+]1ccc(C=NO)cc1)N(Cc1ccccc1)Cc1ccccc1 | · | · | 1 | 0 | ·
Cc1nc(N2CCN(C(=O)c3ccco3)CC2)c2c3c(sc2n1)CC(C)CC3 (stereo not drawn) | 13 | 192* | 2 | -6 | 0
CC(NC(=O)Nc1nnc(C(F)(F)F)s1)(C(F)(F)F)C(F)(F)F | 13 | -2 | 74 | 83* | 12
CC(=NN(c1ccccc1)c1ccccc1)c1ccc(N)cc1 | · | · | 5 | 2 | ·
CCc1ccc(CN(C)C(=O)c2cc(COc3cccc(C(F)(F)F)c3)on2)nc1 | 14 | 112* | 1 | -9 | 1
Cc1ccccc1OCC(=O)Nn1c(COc2ccccc2)nc2ccccc2c1=O | 13 | 1 | 110* | 99* | 1
